The results in this text go back to PubChem BioAssay (EPA / NIEHS).

Common to all, as to settings: mRNA level, 48 h; actives raise or lower the signal
Read-out in test [1]: Cytochrome P450 (CYP2B6), CYP2B6 (gene 1555)
Put plainly: LTEA_HepaRG_CYP2B6: Life Technologies and Expression Analysis (LTEA) Assay for Cytochrome P450 (CYP2B6) using HepaRG (AID 2283481). The method in brief: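 Using 48 h treatment of HepaRG cells in serum-free induction medium, concentrations spanned half-log steps from 100 uM in 0.5% DMSO vehicle. CYP2B6 mRNA induction or loss is scored by qRT-PCR against DMSO.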

Read-out in test [2]: Cytochrome P450 2C19 (Homo sapiens) (UniProt P33261)
The test can be described thus: LTEA_HepaRG_CYP2C19: Life Technologies and Expression Analysis (LTEA) Assay for CYP2C19 using HepaRG (AID 2283482). In short, it runs like this:
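Human HepaRG liver cells received test chemicals for 48 h (highest 100 uM, half-log dilutions in 0.5% DMSO). CYP2C19 mRNA induction or loss is read by multiplexed qRT-PCR and fitted in both directions versus vehicle.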

Read-out in test [3]: CYP2C8 (gene 1558)
Put plainly: LTEA_HepaRG_CYP2C8: Life Technologies and Expression Analysis (LTEA) Assay for CYP2C8 using HepaRG (AID 2283483). The method in brief: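 CYP2C8 expression measured by TaqMan qRT-PCR and normalized to three housekeeping genes. HepaRG cultures were treated for 48 h with an eight-point half-log series topping at 100 uM, vehicle 0.5% DMSO, duplicates; fitted both directions against DMSO.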

Read-out in test [4]: CYP2C9 (gene 1559)
Put plainly: LTEA_HepaRG_CYP2C9: Life Technologies and Expression Analysis (LTEA) Assay for CYP2C9 using HepaRG (AID 2283484). In short, it runs like this: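 CYP2C9 transcript level, quantified by TaqMan qRT-PCR against three housekeeping genes, was fitted bidirectionally relative to 0.5% DMSO. HepaRG cultures were treated 48 h, in duplicate, at eight half-log concentrations topping at 100 uM.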

Read-out in test [5]: CYP2E1 (gene 1571)
The test can be described thus: LTEA_HepaRG_CYP2E1: Life Technologies and Expression Analysis (LTEA) Assay for CYP2E1 using HepaRG (AID 2283485). In short, it runs like this: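 Assay uses 48 h exposure of HepaRG hepatic cells, eight concentrations to 100 uM. Expression of CYP2E1 is quantified by TaqMan qRT-PCR with ACTB, GAPDH and POLR2A normalization; curves fitted in both directions relative to vehicle.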

Read-out in test [6]: CYP4A11 (gene 1579)
Put plainly: LTEA_HepaRG_CYP4A11: Life Technologies and Expression Analysis (LTEA) Assay for CYP4A11 using HepaRG (AID 2283486). The method in brief: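 Readout is CYP4A11 mRNA induction or suppression (qRT-PCR, ACTB/GAPDH/POLR2A normalization) in human HepaRG cells after 48 h chemical treatment, concentrations to 100 uM in 0.5% DMSO, fitted bidirectionally against vehicle.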

Read-out in test [7]: Cytochrome P450 3A4 (Homo sapiens) (UniProt P08684)
Put plainly: LTEA_HepaRG_CYP3A4: Life Technologies and Expression Analysis (LTEA) Assay for CYP3A4 using HepaRG (AID 2283487). In short, it runs like this:
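Differentiated HepaRG cells in serum-free induction medium exposed in duplicate for 48 h to 8 half-log concentrations up to 100 uM in 0.5% DMSO. CYP3A4 mRNA measured by qRT-PCR normalized to ACTB, GAPDH and POLR2A; bidirectional fit versus DMSO.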

Read-out in test [8]: DNA damage-inducible transcript 3 (DDIT3), DDIT3 (gene 1649)
Put plainly: LTEA_HepaRG_DDIT3: Life Technologies and Expression Analysis (LTEA) Assay for DNA damage-inducible transcript 3 (DDIT3) using HepaRG (AID 2283488). In short, it runs like this:
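Eight-point concentration-response (100 uM highest, half-log dilutions) in HepaRG, 48 h, duplicate wells. Endpoint: qRT-PCR mRNA, normalized (ACTB, GAPDH, POLR2A), bidirectional fitting with DMSO as baseline.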

Read-out in test [9]: Pro-epidermal growth factor (Homo sapiens) (UniProt P01133)
The test can be described thus: LTEA_HepaRG_EGF: Life Technologies and Expression Analysis (LTEA) Assay for Epidermal growth factor (EGF) using HepaRG (AID 2283489). In short, it runs like this:
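EGF expression changes in human HepaRG cells are scored by bidirectional fitting relative to 0.5% DMSO controls. Chemicals are tested at eight half-log concentrations up to 100 uM for 48 h in serum-free induction medium.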

Read-out in test [10]: Early growth response protein 1 (EGR1) transcription factor, EGR1 (gene 1958)
The test can be described thus: LTEA_HepaRG_EGR1: Life Technologies and Expression Analysis (LTEA) Assay for Early growth response protein 1 (EGR1) transcription factor using HepaRG (AID 2283490). The method in brief: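 EGR1 transcript levels quantified by qRT-PCR (Fluidigm arrays) against three housekeeping genes after 48 h chemical exposure of HepaRG cells. Eight-point half-log series topping at 100 uM, 0.5% DMSO vehicle, analyzed for gain or loss.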

Read-out in test [11]: Cytochrome P450 3A7 (Homo sapiens) (UniProt P24462)
The test can be described thus: LTEA_HepaRG_CYP3A7: Life Technologies and Expression Analysis (LTEA) Assay for CYP3A7 using HepaRG (AID 2283492). In short, it runs like this: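 Cells were thawed, plated, cultured 48 h, then treated for a further 48 h with chemicals (eight-point half-log series from 100 uM, 0.5% DMSO). RNA was isolated and CYP3A7 expression quantified by qRT-PCR normalised to ACTB, GAPDH and POLR2A.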

Read-out in test [12]: CYP3A5 (gene 1577)
The test can be described thus: LTEA_HepaRG_CYP3A5: Life Technologies and Expression Analysis (LTEA) Assay for CYP3A5 using HepaRG (AID 2283493). The method in brief:
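Readout was CYP3A5 mRNA by qRT-PCR. HepaRG cultures were exposed for 48 h in serum-free induction medium to chemicals at up to 100 uM, and responses were fitted in both directions relative to DMSO vehicle.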

Read-out in test [13]: Fatty Acid-Binding Protein 1 (FABP1), FABP1 (gene 2168)
The test can be described thus: LTEA_HepaRG_FABP1: Life Technologies and Expression Analysis (LTEA) Assay for Fatty Acid-Binding Protein 1 (FABP1) using HepaRG (AID 2283494). In short, it runs like this: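 FABP1 expression by TaqMan qRT-PCR, normalised to three housekeeping genes, in HepaRG cells after 48 h chemical treatment. Eight-point half-log series topping at 100 uM in 0.5% DMSO, duplicates; gain or loss fitted relative to vehicle.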

Read-out in test [14]: Cytochrome P450 4A22 (Homo sapiens) (UniProt Q5TCH4)
The test can be described thus: LTEA_HepaRG_CYP4A22: Life Technologies and Expression Analysis (LTEA) Assay for Cytochrome P450 4A22 (CYP4A22) using HepaRG (AID 2283495). In short, it runs like this:
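Cryopreserved HepaRG cells, plated and cultured 48 h, then switched to serum-free induction medium and treated 48 h (duplicates, up to 100 uM, half-log steps, 0.5% DMSO). Expression change of CYP4A22 was fitted bidirectionally against vehicle.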

Read-out in test [15]: Cytochrome P450 7A1 (Homo sapiens) (UniProt P22680)
The test can be described thus: LTEA_HepaRG_CYP7A1: Life Technologies and Expression Analysis (LTEA) Assay for Cytochrome P450 7A1 (CYP7A1) using HepaRG (AID 2283496). In short, it runs like this: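 Using 0.5% DMSO as vehicle and baseline, chemicals were tested in duplicate over an 8-point range from 100 uM on HepaRG cells for 48 h; qRT-PCR signals were normalised to ACTB, GAPDH and POLR2A.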

Read-out in test [16]: Glutathione S-Transferase (GSTA2), GSTA2 (gene 2939)
The test can be described thus: LTEA_HepaRG_GSTA2: Life Technologies and Expression Analysis (LTEA) Assay for Glutathione S-Transferase (GSTA2) using HepaRG (AID 2283497). The method in brief:
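GSTA2 transcript levels came from Fluidigm TaqMan qRT-PCR normalized to three housekeeping genes, fitted in both directions against DMSO. HepaRG cultures received chemicals for 48 h in serum-free induction medium (0.5% DMSO), 8 half-log concentrations up to 100 uM, duplicate.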

Read-out in test [17]: Glutamate-cysteine ligase catalytic (GCLC), GCLC (gene 2729)
The test can be described thus: LTEA_HepaRG_GCLC: Life Technologies and Expression Analysis (LTEA) Assay for Glutamate-cysteine ligase catalytic (GCLC) using HepaRG (AID 2283498). In short, it runs like this:
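Expression by TaqMan qRT-PCR, normalized to three housekeeping genes (ACTB, GAPDH, POLR2A), with up- or down-regulation fitted against DMSO. HepaRG cells dosed in duplicate for 48 h with 8 half-log concentrations up to 100 uM, vehicle 0.5% DMSO.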

Read-out in test [18]: growth arrest and DNA damage 45 (GADD45G), GADD45G (gene 10912)
The test can be described thus: LTEA_HepaRG_GADD45G: Life Technologies and Expression Analysis (LTEA) Assay for growth arrest and DNA damage 45 (GADD45G) using HepaRG (AID 2283499). In short, it runs like this:
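Human hepatic HepaRG line treated 48 h with chemicals (eight concentrations, half-log steps from 100 uM); transcript induction or repression of GADD45G scored by qRT-PCR versus DMSO vehicle.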

Read-out in test [19]: Ezrin (EZR), EZR (gene 7430)
The test can be described thus: LTEA_HepaRG_EZR: Life Technologies and Expression Analysis (LTEA) Assay for Ezrin (EZR) using HepaRG (AID 2283491). The method in brief: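 Differentiated human HepaRG cells, 48 h after plating, were exposed in serum-free induction medium for 48 hours to eight half-log concentrations up to 100 uM in 0.5% DMSO. EZR mRNA was measured by TaqMan qRT-PCR, normalized to ACTB, GAPDH and POLR2A, and fitted bidirectionally against DMSO.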

Read-out in test [20]: Glutamate-cysteine ligase regulatory (GCLM), GCLM (gene 2730)
The test can be described thus: LTEA_HepaRG_GCLM: Life Technologies and Expression Analysis (LTEA) Assay for Glutamate-cysteine ligase regulatory (GCLM) using HepaRG (AID 2283500). In short, it runs like this:
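In this multiplexed HepaRG gene-expression assay, GCLM mRNA change after 48 h treatment (8 concentrations, max 100 uM) was scored against DMSO by bidirectional curve fitting.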

Calls of active or inactive are those of the source. How the source made its calls: active means hit-call score of the fitted dose curve at least 0.9, where 1 is the maximum; inactive means score below 0.9.

Sequence of Cytochrome P450 3A7 (Homo sapiens) (P24462 whole entry, looked up): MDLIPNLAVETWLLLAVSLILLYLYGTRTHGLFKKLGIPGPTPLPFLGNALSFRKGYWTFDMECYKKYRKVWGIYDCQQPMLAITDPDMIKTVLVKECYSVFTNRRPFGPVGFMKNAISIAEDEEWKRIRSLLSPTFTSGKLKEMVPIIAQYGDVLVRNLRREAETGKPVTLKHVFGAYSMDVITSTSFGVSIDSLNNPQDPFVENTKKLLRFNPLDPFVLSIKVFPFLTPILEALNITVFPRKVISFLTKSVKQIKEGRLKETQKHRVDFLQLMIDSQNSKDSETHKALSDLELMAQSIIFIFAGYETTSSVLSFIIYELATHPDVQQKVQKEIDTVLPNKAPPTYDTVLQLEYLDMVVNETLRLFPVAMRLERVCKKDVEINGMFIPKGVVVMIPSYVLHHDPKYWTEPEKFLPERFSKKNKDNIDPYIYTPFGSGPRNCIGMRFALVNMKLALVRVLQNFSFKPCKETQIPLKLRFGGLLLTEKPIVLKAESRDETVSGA
Sequence of Cytochrome P450 3A4 (Homo sapiens) (P08684 whole entry, looked up): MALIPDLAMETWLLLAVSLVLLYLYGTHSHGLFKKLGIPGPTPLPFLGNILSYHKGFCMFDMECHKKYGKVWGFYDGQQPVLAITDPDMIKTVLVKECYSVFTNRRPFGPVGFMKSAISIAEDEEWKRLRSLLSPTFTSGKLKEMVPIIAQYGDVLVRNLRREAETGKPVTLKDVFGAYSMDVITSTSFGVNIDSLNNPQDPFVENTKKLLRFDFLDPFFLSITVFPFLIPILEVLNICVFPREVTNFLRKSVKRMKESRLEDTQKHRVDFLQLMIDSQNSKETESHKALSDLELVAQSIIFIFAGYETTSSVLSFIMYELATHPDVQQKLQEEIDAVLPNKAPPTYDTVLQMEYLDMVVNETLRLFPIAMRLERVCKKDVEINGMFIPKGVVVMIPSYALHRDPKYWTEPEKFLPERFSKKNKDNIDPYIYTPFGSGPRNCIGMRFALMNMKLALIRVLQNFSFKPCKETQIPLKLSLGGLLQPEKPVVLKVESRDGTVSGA
Sequence of Cytochrome P450 2C19 (Homo sapiens) (P33261 whole entry, looked up): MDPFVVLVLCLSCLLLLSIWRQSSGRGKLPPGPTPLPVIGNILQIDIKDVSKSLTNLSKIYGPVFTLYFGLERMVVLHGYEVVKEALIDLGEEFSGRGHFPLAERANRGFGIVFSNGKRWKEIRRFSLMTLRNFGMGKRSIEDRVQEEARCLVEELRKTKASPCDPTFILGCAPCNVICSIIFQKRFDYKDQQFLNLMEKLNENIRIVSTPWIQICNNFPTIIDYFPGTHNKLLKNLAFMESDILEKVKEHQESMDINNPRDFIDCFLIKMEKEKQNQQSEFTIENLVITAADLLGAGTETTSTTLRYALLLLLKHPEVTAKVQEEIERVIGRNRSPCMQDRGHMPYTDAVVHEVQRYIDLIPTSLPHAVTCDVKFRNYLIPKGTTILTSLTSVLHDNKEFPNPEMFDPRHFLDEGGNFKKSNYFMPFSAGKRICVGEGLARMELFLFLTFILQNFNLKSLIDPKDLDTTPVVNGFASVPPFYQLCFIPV

For the compound `CCCCCOC(=O)c1ccccc1C(=O)OCCCCC`, the compound was called inactive in [1], in [2], in [3], in test [4], in test [5] and in test [7]. Moreover, the compound was classed as inactive in [8], in [9], in [10], in [11], in test [12] and in test [13]. The compound was called inactive in test [15], in test [16], in test [17] and in test [18]. Also, the results for the AC50 in test [6] and in test [14] were 50 µM (active) and 79.7 µM (active), respectively.
Take `N#CC(Br)Br`: the result in test [1], in test [2], in test [3], in test [4], in test [5] and in test [6] was inactive. Moreover, the result in test [7], in [8], in test [9], in [10], in test [19] and in test [11] was inactive. Besides, the call in [13], in test [14], in [15], in test [16], in test [17] and in [18] was inactive. Further, in [20], the outcome was inactive.
On to `CCCSC(=O)N(CCC)CCC`, for which the AC50 (commonly the concentration at which the activity in the assay is half-maximal) in test [1] was 50 µM (active). Moreover, the compound was called inactive in test [2], in [3], in test [4], in test [5], in test [6] and in [7]. Also, the compound was classed as inactive in test [8], in test [9], in [10], in test [11], in test [12] and in test [13]. For the same compound, the outcome in [14], in [15], in test [16], in [17], in test [18] and in test [20] was inactive.
Consider `Cc1cc(N=Nc2ccccc2C)ccc1N`, for which the AC50 in [1] was 5.08 µM (active); in test [2], 4.72 µM (active); in test [3], 5.98 µM (active); in [4], 4.8 µM (active); in test [5], 12.8 µM (active); in test [6], 4.52 µM (active). The half-maximal activity concentration (AC50) in test [7] was 2.94 µM (active); in test [11], 6.38 µM (active); in [12] it was 3.11 µM (active); in test [13] it was 5.03 µM (active); in test [14], 4.39 µM (active); in test [15] it was 12.8 µM (active). The AC50 in test [16] is 5.01 µM (active); in test [17], 1.67 µM (active); in [18], 4.14 µM (active); in test [20], 50 µM (active). In addition, the compound was classed as inactive in test [8], in test [9] and in test [10].
With `O=C1CCCO1`, the compound was classed as inactive in [1], in [2], in test [3], in test [4], in test [5] and in test [7]. For the same compound, the outcome in test [8], in [9], in [10], in test [11], in test [13] and in test [14] was inactive. In addition, the result in test [15], in test [18] and in test [20] was inactive. Besides, the AC50 in test [6] is 0.0449 µM (active); in test [12], 9.92 µM (active); in test [16], 50 µM (active); in test [17], 9.92 µM (active).
`CC(C)(O)c1cnn2c(-c3ccc(F)c(-c4c(F)cccc4C#N)c3)cnc2n1`: the AC50 is 0.705 µM (active) in [1]; 0.365 µM (active) in test [2]; 0.291 µM (active) in [4]; 4.43 µM (active) in [5]; 1.51 µM (active) in test [6]; 0.263 µM (active) in test [7]. The values for the AC50 in test [13], in test [14] and in [15] were 1.57 µM (active), 1.71 µM (active) and 4.14 µM (active), respectively. Also, the outcome in test [3], in test [8], in [9], in [10], in [11] and in [12] was inactive. For the same compound, the outcome in test [16], in test [17], in [18] and in test [20] was inactive.
